According to PubChem BioAssay AID743144 (Broad Institute, 2013):
Measured potencies and affinities stand elsewhere. Results filed as inconclusive are left out. Active and inactive are the calls of the source. No rule for the calls is given here.

Assay: COV362 cell viability loss – plate reader, dry powder, SA12, cytotoxicity control for PAX8 inhibitor project, dose response (AID 743144)
Settings: COV362 ovarian cancer cells; series mostly up to 35 µM

SMILES	outcome
COc1cccc(-c2ccc([C@H]3[C@@H](CO)N(C(=O)Cc4ccccc4)[C@H]3C#N)cc2)c1	inactive
C[C@@H]1CN([C@H](C)CO)C(=O)CCCn2nncc2CO[C@H]1CN(C)Cc1ccc(Oc2ccccc2)cc1	inactive
COc1cccc(C#Cc2ccc([C@H]3[C@@H](CO)N(C(=O)c4ccccn4)[C@H]3C#N)cc2)c1	inactive
COc1cccc(C#Cc2ccc([C@@H]3[C@H](C#N)N(C(=O)c4ccccn4)[C@H]3CO)cc2)c1	inactive
COc1ccc(S(=O)(=O)Nc2ccc3c(c2)CC(=O)N([C@@H](C)CO)C[C@H](C)[C@@H](CN(C)Cc2ccc(C(F)(F)F)cc2)O3)cc1	inactive
Cc1ccc(S(=O)(=O)Nc2ccc3c(c2)C(=O)N([C@H](C)CO)C[C@@H](C)[C@H](CN(C)Cc2ccc(C(F)(F)F)cc2)OCCCC[C@H](C)O3)cc1	inactive
O=C(Nc1ccc(OCC(F)(F)C(F)F)c(C(F)(F)F)c1)c1ccccc1O	inactive
CCCC#Cc1ccc([C@@H]2[C@@H](C#N)N(S(=O)(=O)c3cccc(F)c3)[C@H]2CO)cc1	inactive
C[C@H](CO)N1C[C@H](C)[C@@H](CN(C)Cc2ccc(-c3ccccc3)cc2)Oc2ccc(NC(=O)C3CC3)cc2CC1=O	inactive
C[C@H](CO)N1C[C@H](C)[C@@H](CN(C)Cc2ccc(C(F)(F)F)cc2)OCCCC[C@H](C)Oc2ccc(NS(=O)(=O)c3ccc(F)cc3)cc2C1=O	inactive
N#C[C@H]1N[C@H](CO)[C@@H]1c1ccc(C#Cc2ccccc2F)cc1	inactive
O=C(CCS(=O)(=O)c1ccccc1)Nc1nc2ccc(F)cc2s1	inactive
C[C@H]1CN([C@@H](C)CO)C(=O)CCCn2nncc2CO[C@@H]1CN(C)C(=O)Nc1ccc(-c2cccs2)cc1	inactive
CCN(CC(=O)Nc1c(F)cccc1F)C(=O)c1cc(S(=O)(=O)N(C)C)ccc1N1CCCC1	inactive
N#C[C@@H]1[C@@H](c2ccc(-c3cccc(F)c3)cc2)[C@H](CO)N1C(=O)NC1CCCC1	inactive
COc1ccc(S(=O)(=O)Nc2ccc3c(c2)CC(=O)N([C@@H](C)CO)C[C@@H](C)[C@@H](CN(C)Cc2ccc(-c4ccccc4)cc2)O3)cc1	inactive
COc1ccccc1C#Cc1ccc([C@@H]2[C@@H](C#N)N(C(=O)C3CCCCC3)[C@H]2CO)cc1	inactive
CC(C)c1cc(C(=O)OCC(=O)N2CCN(C(=O)c3ccco3)CC2)c(O)c(C(C)C)c1	inactive
COc1ccc(S(=O)(=O)N2CCCCN3[C@H](CO)[C@H](c4ccc(C#CC(C)C)cc4)[C@H]3C2)cc1	inactive
N#C[C@@H]1[C@H](c2ccc(-c3ccccc3F)cc2)[C@@H](CO)N1C(=O)Cc1ccccc1	inactive
O=S(=O)(Nc1cccc2cccnc12)c1ccccc1	inactive
